According to PubChem BioAssay (NCATS):
Records with an inconclusive call do not appear. Activity calls are given as the source filed them. Unless noted, calls come from the whole dose curve; as a rule, active = well fitted curve in the direction sought with a large enough effect; inconclusive = small, poorly fitted or top-dose-only effect, or another doubt; inactive = no such curve, though single readings can be large; an effect the other way counts as inactive or inconclusive.

Columns and labels:
[1] = target: Calcium and integrin-binding protein 1 (Homo sapiens) (UniProt Q99828); assay: Primary qHTS for Identification of Calcium Integrin Binding Protein 1 (CIB1) Competitor (AID 1508620); details: CIB1-GST / FITC-alphaIIb peptide fluorescence polarization; series mostly up to 114 µM; note: potency is the fitted concentration of half-maximal effect;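 for activity change, negative = inhibition: GST tagged CIB1 binding a fluorescein labelled alphaIIb integrin peptide tracer; top concentration of the series differs between compounds; % is set by controls: 0 for no effect and ±100 for the full control effect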
Sequence of Calcium and integrin-binding protein 1 (Homo sapiens) (Q99828 whole entry, looked up): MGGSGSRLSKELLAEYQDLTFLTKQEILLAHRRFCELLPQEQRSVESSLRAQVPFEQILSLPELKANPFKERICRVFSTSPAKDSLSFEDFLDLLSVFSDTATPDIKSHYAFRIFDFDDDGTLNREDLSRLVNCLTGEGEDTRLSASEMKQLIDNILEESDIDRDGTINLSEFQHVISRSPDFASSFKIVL
Procedure, shortened: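 Fluorescence polarization competition: GST-tagged CIB1 (1 uM final) preincubated with compound 15 min at room temperature, then FITC-labelled alphaIIb peptide (100 nM final) added. After 15 min at room temperature, polarization read at Ex 480/Em 540.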

[2] = Primary qHTS for small molecule stabilizers of the endoplasmic reticulum resident proteome: Secreted ER Calcium Modulated Protein (SERCaMP) assay (AID 1508630); details: SH-SY5Y GLuc-SERCaMP (Gaussia luciferase released on ER calcium loss) secretion, thapsigargin, luminescence; series mostly up to 38.4 µM; note: % is set by controls: 0 for no effect and ±100 for the full control effect
Procedure, shortened: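 The SH-SY5Y reporter protocol was run at 3 concentrations up to 38.3 uM (primary) or 11 concentrations (follow-up): 16 h compound, 100 nM thapsigargin for 4 h, then extracellular luciferase luminescence.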

[3] = A High-Content qHTS Against Drug Library for the Identification of Small Molecules that Inhibit DYT1 Early Onset Primary Dystonia-Associated Cell Pathology (AID 1645839; calls by dose curve); details: HEK293 Flp-In EGFP-delE TorsinA, punctate imaging, 48 h; series mostly up to 46.1 µM
Procedure, shortened: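 Cells were seeded and left for 24 h, then dosed with compound alongside tetracycline induction of mutant EGFP-TorsinA. They were incubated for 48 h, fixed in 4% paraformaldehyde, permeabilized and imaged for mislocalization (%pathology) and cell count.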

[4] = target: Cytochrome P450 2C9 (Homo sapiens) (UniProt P11712); assay: Cytochrome P450 family 2 subfamily C member 9 (CYP2C9) small molecule antagonists: luciferase biochemical (cell-free) qHTS assay (AID 1645842; active = well fitted curve in the direction sought with a large enough effect in the repeat runs; an effect the other way counts as inactive or inconclusive; note: nearly all actives have a fitted effect of over 55% in size; note: potency is the fitted concentration of half-maximal effect; for activity change, negative = inhibition: % is set by controls: 0 for no effect and ±100 for the full control effect); details: P450-Glo CYP2C9 enzyme assay, luciferin luminescence; series mostly up to 57.4 µM
Sequence of Cytochrome P450 2C9 (Homo sapiens) (P11712 whole entry, looked up): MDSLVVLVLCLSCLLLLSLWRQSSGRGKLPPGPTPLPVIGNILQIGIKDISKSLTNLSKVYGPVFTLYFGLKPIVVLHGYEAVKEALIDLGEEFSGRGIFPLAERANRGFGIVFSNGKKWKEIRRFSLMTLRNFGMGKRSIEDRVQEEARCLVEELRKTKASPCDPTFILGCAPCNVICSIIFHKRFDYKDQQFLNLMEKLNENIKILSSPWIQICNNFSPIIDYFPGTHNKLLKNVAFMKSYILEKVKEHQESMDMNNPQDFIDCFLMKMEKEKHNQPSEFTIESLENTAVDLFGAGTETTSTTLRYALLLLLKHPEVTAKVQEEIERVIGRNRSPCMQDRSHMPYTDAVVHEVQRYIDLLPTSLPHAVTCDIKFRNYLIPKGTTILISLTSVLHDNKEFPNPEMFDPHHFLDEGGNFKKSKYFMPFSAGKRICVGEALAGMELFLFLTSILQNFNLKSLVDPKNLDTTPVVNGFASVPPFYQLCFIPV
Procedure, shortened: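 P450-Glo CYP2C9 system: proluciferin substrate with enzyme in mix containing 0.4% BSA, 10 min at room temperature, then NADPH regeneration solution added and incubated 1 h at 37C. Detection reagent stopped reaction; luminescence read after 20 min as RLU.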

[5] = target: Rap guanine nucleotide exchange factor 3 (Homo sapiens) (UniProt O95398); assay: Confirmatory qHTS for antagonist of cAMP-regulated guanine nucleotide exchange factor 3 (EPAC1) (AID 1645880); details: EPAC1 Rap1B-BODIPY-GDP exchange, fluorescence; series mostly up to 115 µM;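 note: plate controls were DMSO only for no effect and full effect of the ATA control for full effect; nearly all actives have a fitted effect of over 55% in size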
Sequence of Rap guanine nucleotide exchange factor 3 (Homo sapiens) (O95398 whole entry, looked up): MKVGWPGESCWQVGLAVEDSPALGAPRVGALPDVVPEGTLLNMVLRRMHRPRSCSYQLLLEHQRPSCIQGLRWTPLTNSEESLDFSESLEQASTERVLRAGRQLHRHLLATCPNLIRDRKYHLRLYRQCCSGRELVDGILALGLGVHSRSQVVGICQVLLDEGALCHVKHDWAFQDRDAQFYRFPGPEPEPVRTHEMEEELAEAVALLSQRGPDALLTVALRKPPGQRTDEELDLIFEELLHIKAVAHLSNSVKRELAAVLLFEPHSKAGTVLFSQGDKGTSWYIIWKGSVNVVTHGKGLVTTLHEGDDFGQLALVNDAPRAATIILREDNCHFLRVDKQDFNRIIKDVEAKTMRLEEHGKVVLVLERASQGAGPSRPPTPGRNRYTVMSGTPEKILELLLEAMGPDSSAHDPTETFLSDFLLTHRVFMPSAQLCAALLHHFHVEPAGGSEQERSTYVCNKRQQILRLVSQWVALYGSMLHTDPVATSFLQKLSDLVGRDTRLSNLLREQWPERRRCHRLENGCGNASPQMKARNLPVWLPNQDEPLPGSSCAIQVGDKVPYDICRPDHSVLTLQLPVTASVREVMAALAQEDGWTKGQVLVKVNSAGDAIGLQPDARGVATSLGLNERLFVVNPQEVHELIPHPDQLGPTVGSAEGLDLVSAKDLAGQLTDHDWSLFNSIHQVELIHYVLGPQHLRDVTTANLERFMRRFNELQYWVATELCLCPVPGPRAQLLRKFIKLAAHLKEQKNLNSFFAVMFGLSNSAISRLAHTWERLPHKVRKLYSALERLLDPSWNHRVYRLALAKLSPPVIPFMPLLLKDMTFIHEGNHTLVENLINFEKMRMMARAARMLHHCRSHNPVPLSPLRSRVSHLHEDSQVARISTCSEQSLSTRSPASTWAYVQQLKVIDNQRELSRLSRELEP
Procedure, shortened: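 Released BODIPY-GDP fluoresces less than Rap1-bound BODIPY-GDP; the signal is followed at 480/540 nm at 5-min intervals over 30 min, after 5 min at room temperature. Reactions contain 100 nM EPAC1, 250 nM RAP1B-BODIPY-GDP and 50 uM GDP; results are normalized to ATA and DMSO.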

[6] = target: Rap guanine nucleotide exchange factor 3 (Homo sapiens) (UniProt O95398); assay: Confirmatory qHTS for agonist of cAMP-regulated guanine nucleotide exchange factor 3 (EPAC1) (AID 1645881); details: EPAC1 Rap1B BODIPY-GDP exchange fluorescence, 100% = cAMP control response; series mostly up to 154 µM;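 note: EPAC1 catalysed release of BODIPY-GDP from Rap1B seen as fluorescence loss; nearly all actives have a fitted effect of over 75% in size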
[7] = target: Rap guanine nucleotide exchange factor 4 (Homo sapiens) (UniProt Q8WZA2); assay: Confirmatory qHTS for agonist of cAMP-regulated guanine nucleotide exchange factor 4 (EPAC2) (AID 1645884); details: EPAC2 GEF activity, Rap1B-BODIPY-GDP fluorescence, percent relative to cAMP agonist control; series mostly up to 154 µM;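 note: nucleotide exchange releases bodipy-GDP from Rap1 and this lowers its fluorescence; % is set by controls: 0 for no effect and ±100 for the full control effect; nearly all actives have a fitted effect of over 65% in size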
Sequence of Rap guanine nucleotide exchange factor 4 (Homo sapiens) (Q8WZA2 whole entry, looked up): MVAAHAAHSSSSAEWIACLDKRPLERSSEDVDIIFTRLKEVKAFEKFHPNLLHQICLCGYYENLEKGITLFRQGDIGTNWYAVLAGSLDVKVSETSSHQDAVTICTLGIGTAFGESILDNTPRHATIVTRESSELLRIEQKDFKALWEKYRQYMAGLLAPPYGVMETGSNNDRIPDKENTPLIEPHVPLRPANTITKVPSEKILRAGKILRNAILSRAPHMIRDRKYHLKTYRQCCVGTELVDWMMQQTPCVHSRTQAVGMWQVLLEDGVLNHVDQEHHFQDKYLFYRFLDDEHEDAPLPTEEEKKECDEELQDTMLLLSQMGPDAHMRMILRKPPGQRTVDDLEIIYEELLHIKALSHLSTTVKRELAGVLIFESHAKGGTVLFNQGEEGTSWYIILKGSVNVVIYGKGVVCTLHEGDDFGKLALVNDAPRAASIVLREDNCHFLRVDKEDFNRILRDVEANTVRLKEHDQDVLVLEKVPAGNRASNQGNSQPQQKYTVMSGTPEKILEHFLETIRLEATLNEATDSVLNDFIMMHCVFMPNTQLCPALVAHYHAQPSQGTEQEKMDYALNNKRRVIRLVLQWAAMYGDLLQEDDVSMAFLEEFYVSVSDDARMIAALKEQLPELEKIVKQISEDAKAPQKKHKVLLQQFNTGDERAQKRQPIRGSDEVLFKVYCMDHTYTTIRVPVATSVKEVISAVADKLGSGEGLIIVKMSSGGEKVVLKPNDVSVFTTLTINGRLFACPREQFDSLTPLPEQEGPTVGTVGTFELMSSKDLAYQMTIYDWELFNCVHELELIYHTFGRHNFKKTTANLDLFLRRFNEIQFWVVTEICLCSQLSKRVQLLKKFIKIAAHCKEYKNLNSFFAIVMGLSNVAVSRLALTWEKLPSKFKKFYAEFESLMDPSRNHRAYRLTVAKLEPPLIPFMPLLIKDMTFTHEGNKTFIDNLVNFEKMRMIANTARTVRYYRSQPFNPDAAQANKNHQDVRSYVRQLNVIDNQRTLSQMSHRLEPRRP

[8] = target: Cytochrome P450 2D6 (Homo sapiens) (UniProt P10635); assay: Cytochrome P450 family 2 subfamily D member 6 (CYP2D6) small molecule antagonists: luciferase biochemical (cell-free) qHTS assay (AID 1645840; active = well fitted curve in the direction sought with a large enough effect in the repeat runs; an effect the other way counts as inactive or inconclusive; note: nearly all actives have a fitted effect of over 55% in size; note: potency is the fitted concentration of half-maximal effect); details: P450-Glo CYP2D6 enzyme, luciferin luminescence, 1 h; series mostly up to 57.4 µM
Sequence of Cytochrome P450 2D6 (Homo sapiens) (P10635 whole entry, looked up): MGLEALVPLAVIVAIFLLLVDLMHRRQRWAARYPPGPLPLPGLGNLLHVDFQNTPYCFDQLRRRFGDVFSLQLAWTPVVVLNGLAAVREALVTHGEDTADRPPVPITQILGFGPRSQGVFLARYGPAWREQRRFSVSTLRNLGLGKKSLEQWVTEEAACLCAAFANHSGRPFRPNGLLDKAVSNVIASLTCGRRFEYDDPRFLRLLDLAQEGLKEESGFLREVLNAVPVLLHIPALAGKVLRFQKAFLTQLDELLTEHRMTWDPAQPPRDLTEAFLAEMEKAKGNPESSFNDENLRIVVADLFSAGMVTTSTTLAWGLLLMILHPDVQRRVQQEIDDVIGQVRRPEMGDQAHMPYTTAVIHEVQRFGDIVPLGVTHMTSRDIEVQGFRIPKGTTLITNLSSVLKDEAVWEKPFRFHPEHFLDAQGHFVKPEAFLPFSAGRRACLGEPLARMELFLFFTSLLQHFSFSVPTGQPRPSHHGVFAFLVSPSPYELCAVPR
Procedure, shortened: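 P450-Glo CYP2D6 system: proluciferin substrate converted by enzyme to luciferin, read by luminescence proportional to activity. Enzyme-substrate mix with compound 10 min at room temperature, then NADPH regeneration 1 h before detection reagent.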

[9] = Primary qHTS for inhibitors of nuclear receptor binding SET domain protein 2 (NSD2) in an isogenic RCH-ACV NSD2 p.E1099K mutant (9B) (AID 1645876); details: RCH-ACV NSD2 E1099K (9B) viability, CellTiter-Glo, 72 h; series mostly up to 44.9 µM; note: nearly all actives have a fitted effect of over 70% in size
[10] = Primary qHTS for inhibitors of nuclear receptor binding SET domain protein 2 (NSD2) in an RCH-ACV wild type WT cells (2C) (AID 1645877); details: RCH-ACV (leukaemia line) NSD2 WT (2C) viability, CellTiter-Glo, 72 h; series mostly up to 44.9 µM; note: nearly all actives have a fitted effect of over 70% in size
[11] = Confirmatory qHTS for small molecule stabilizers of the endoplasmic reticulum resident proteome: Secreted ER Calcium Modulated Protein (SERCaMP) assay (AID 1508628); details: SERCaMP secreted luciferase ER calcium/proteostasis reporter; series mostly up to 76.3 µM; note: % is set by controls: 0 for no effect and ±100 for the full control effect; nearly all actives have a fitted effect of over 40% in size
Procedure, shortened: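 Reporter secretion upon ER calcium depletion (100 nM thapsigargin, 4 h, 37C) is measured as medium luminescence with coelenterazine, after 16 h compound pretreatment of SH-SY5Y-GLuc-SERCaMP cells; primary at three concentrations up to 38.3 uM, follow-up at 11 (up to 76.6 uM).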

[12] = target: Cytochrome P450 3A4 (Homo sapiens) (UniProt P08684); assay: Cytochrome P450 family 3 subfamily A member 4 (CYP3A4) small molecule antagonists: luciferase qHTS assay (AID 1645841; active = well fitted curve in the direction sought with a large enough effect in the repeat runs; an effect the other way counts as inactive or inconclusive; note: potency is the fitted concentration of half-maximal effect; nearly all actives have a fitted effect of over 45% in size); details: P450-Glo CYP3A4 enzyme assay, luciferin luminescence; series mostly up to 57.4 µM
Sequence of Cytochrome P450 3A4 (Homo sapiens) (P08684 whole entry, looked up): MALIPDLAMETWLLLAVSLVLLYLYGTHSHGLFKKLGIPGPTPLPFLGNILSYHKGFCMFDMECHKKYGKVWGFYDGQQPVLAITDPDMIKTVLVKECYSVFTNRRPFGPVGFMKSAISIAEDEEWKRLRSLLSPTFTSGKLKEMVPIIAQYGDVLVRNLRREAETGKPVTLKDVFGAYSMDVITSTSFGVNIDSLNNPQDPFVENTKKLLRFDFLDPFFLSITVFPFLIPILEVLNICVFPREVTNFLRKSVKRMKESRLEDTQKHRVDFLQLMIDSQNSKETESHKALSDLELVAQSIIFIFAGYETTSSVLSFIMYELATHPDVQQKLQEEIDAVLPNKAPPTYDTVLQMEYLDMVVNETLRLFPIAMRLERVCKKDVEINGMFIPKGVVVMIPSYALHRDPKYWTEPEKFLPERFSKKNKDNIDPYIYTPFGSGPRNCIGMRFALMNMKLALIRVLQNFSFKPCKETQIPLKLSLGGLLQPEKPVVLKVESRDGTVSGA
Procedure, shortened: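 P450-Glo CYP3A4 enzyme with proluciferin substrate preincubated 10 min with compound at room temperature, then NADPH regeneration 1 h. Luciferin detection reagent added for 20 min; luminescence recorded. Ketoconazole positive control.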

[13] = Cytotoxicity counterscreen for inhibitors of SARS-CoV-2 cell entry (AID 1645845; calls by dose curve; note: nearly all actives have a fitted effect of over 50% in size); details: cell viability (SARS-CoV-2 entry assay cells); series mostly up to 57.1 µM
Procedure, shortened: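 Counterscreen run in the same HEK293-ACE2 line as the pseudotyped-particle entry assay, without particles. Viability after 48 h at 37 C was read as ATP luminescence, scaled between cell-containing and cell-free wells.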

[14] = Primary qHTS to identify inhibitors of SARS-CoV-2 cell entry (AID 1645846; calls by dose curve; note: nearly all actives have a fitted effect of over 45% in size); details: SARS-CoV-2 pseudovirus cell entry assay, luminescence; activity change, negative = inhibition: at 57.1 µM (top of the series) unless noted; series mostly up to 57.1 µM
Procedure, shortened: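 Using luciferase-reporting pseudoviruses carrying Wuhan-Hu-1 spike, the screen tracks entry into stably ACE2-expressing cells over 48 hr. Activity is expressed relative to spike particles versus particles lacking any fusion protein.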

[15] = Counterscreen qHTS for small molecule stabilizers of the endoplasmic reticulum resident proteome: GLuc-NoTag assay (AID 1508627); details: Gaussia luciferase NoTag secretion counterscreen, luminescence, thapsigargin 100 nM for final 4 h; series mostly up to 76.4 µM;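 note: 0% = thapsigargin alone and -100% = DMSO vehicle control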
Procedure, shortened: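 Counterscreen line: SH-SY5Y-GLuc-NoTag. Seed, 5 h; compound, 19 h; thapsigargin 100 nM, 4 h; 37C/5% CO2. Readout: secreted GLuc luminescence, coelenterazine 0.07x final, no lysis.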

[16] = Cell Viability qHTS for small molecule stabilizers of the endoplasmic reticulum resident proteome (AID 1508629); details: cell viability counter-screen, 100 nM thapsigargin for final 4 h;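 note: human SH-SY5Y neuroblastoma cells carrying the GLuc-SERCaMP reporter; compound exposure about 46 h in total before the viability read; % is set by controls: 0 for no effect and ±100 for the full control effect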

O=C1c2ccccc2C(=O)C1C(=O)C(c1ccccc1)c1ccccc1
active: Potency [4] 0.384 µM
inactive: Potency [1] | Potency [2] | outcome [3] | outcome [5] | outcome [6] | outcome [7]

CCN[C@@H](C)Cc1cccc(C(F)(F)F)c1
active: Potency [8] 2.75 µM
inactive: Potency [1] | Potency [2] | outcome [3] | Potency [4] | Potency [9] | Potency [10]

CNCC(=O)c1ccc(O)c(O)c1
inactive: Potency [1] | Potency [11] | outcome [3] | Potency [4] | Potency [9]

CCN(CC)C(=O)[C@@H]1C=C2c3cccc4[nH]cc(c34)C[C@H]2N(C)C1
active: Potency [1] 63.1 µM
inactive: Potency [2]

NC(=O)c1cc([N+](=O)[O-])cc([N+](=O)[O-])c1
active: Potency [12] 9.65 µM
inactive: Potency [1] | Potency [2] | outcome [3] | Potency [4] | Potency [13] | Potency [9] | Potency [10]
-10.7%: activity change, negative = inhibition [14]

CN1CC[C@]23c4c5ccc(O)c4O[C@H]2[C@@H](O)C=C[C@H]3[C@H]1C5
inactive: Potency [1]

ClCCN1CCCC1
inactive: Potency [1] | Potency [2] | Potency [8] | Potency [4] | Potency [9] | Potency [10]

C[N+]1(CCF)[C@@H]2CC[C@H]1CC(OC(=O)C(O)(c1ccccc1)c1ccccc1)C2 (some centres undefined)
active: Potency [8] 15.5 µM
inactive: Potency [1] | Potency [2] | outcome [3] | Potency [4] | Potency [13] | Potency [9] | Potency [10]

c1ccc2c(c1)sc1ccccc12
-6.22%: activity change, negative = inhibition [14]
inactive: Potency [1] | Potency [2] | outcome [3] | Potency [13] | Potency [9] | Potency [10]

O=C(O)CCCc1ccc(N(CCCl)CCCl)cc1
inactive: Potency [1] | Potency [2] | Potency [13] | Potency [9] | Potency [10]

COc1c2c(cc3c1OCO3)CCN(C)C2
-9.9%: activity change, negative = inhibition [14]
inactive: outcome [15] | Potency [11] | max response [16] 7.99% | Potency [13] | Potency [9] | Potency [10]
